According to PubChem BioAssay AID624168 (Sanford-Burnham Center for Chemical Genomics, 2012):
Among all 360,000 compounds or so, about 800 (0.22%) were called active. Only a selection was taken, and actives are over-represented in it overall. Unmarked numbers belong to inactive results.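 Rule for the calls: active = activation of at least 8% versus controls, or a plate z-score of at least 8; inactive = the rest.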

Assay: compounds raising alpha-dystroglycan glycosylation – uHTS, Pro5-aDG cells, AlphaScreen, primary screen (AID 624168);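 note: Pro5 are CHO cells carrying HIG-tagged alpha-DG that lacks glycosylation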
Settings: alpha-DG glycosylation AlphaScreen (IIH6), at 10 µM, active compounds read high, 0% Pro5, 100% B10-LARGE cell signal

Structure (SMILES) | activation
OC[C@@H]1CN(Cc2ccc(-c3ccccc3)cc2)C[C@H](n2cnc3c(NC4CCCC4)ncnc32)O1 | 7.5% (active)
O=C(CCSCCc1ccccn1)Nc1nccs1 | -0.1%
COCCCNC(=S)N(CCN(C)C)Cc1cc2cc3c(cc2[nH]c1=O)OCCO3 | -0.2%
O=C(/C(=N\O)n1cncn1)c1ccc(Br)cc1Br | 0.2%
CCn1c(SCc2cccc(C(=O)O)c2)nnc1-c1ccc(Cl)cc1 | 0%
C[C@H](CO)N1C[C@H](C)[C@H](CN(C)C(=O)Nc2ccc(C(F)(F)F)cc2)Oc2c(NC(=O)c3ccncc3)cccc2C1=O | -0.2%
Cn1nccc1C(=O)NC1CCCc2c1cnn2-c1ccc(F)cc1F (configuration not stated) | 5% (active)
CC1=C(C(=O)NC2CC(C)(C)Cc3c2cnn3-c2ccc(C)cc2)OCCO1 (configuration not stated) | 0.4%
O=C(Nc1cccc(Br)c1)C1CC(=O)N(C2CCCC2)C1 (configuration not stated) | 0%
COc1cc(C(C)=O)ccc1OC(=O)CN1C(=O)c2ccccc2C1=O | -0.1%
CCOc1ccc(C(=O)Nc2c3c(nn2-c2ccccc2)CS(=O)(=O)C3)cc1 | 0.3%
Clc1ccc(-c2cc(C3CCNCC3)[nH]n2)c(Cl)c1 | 11.1% (active)
O=C(NCCN1CCOCC1)Nc1cccc(Cl)c1 | -0.1%
O=S1(=O)CC(NCc2ccccc2)C(Nc2ccc(Cl)cc2)C1 (configuration not stated) | 0%
CN1OC(COC(=O)c2ccc(Cl)cc2)CC1c1ccccc1 (configuration not stated) | 0.1%
CN(CC(=O)Nc1cccc(F)c1)C(=O)C1=COCCO1 | 0.1%
O=C(NCc1cccs1)C(=O)NCC1OCCCN1S(=O)(=O)c1ccc(F)cc1 (configuration not stated) | 0%
O=C(c1cccnc1)N(c1cc2sc(=O)oc2c2ccccc12)S(=O)(=O)c1ccccc1 | 8.9% (active)
CCOCCCNC(=O)C1(O)c2cc(Br)ccc2NC(=O)N1c1ccc(C)c(C)c1 (configuration not stated) | -0.2%
Cc1cccc(OCC(O)CN2CCN(S(=O)(=O)c3ccc(C)cc3C)CC2)c1 (configuration not stated) | 0.1%
O=C(Nc1nncs1)c1cccc(S(=O)(=O)N2CCCCC2)c1 | -0.2%
O=C(NC(c1ccc(-c2ccccc2)cc1)c1cnccn1)C1CCN(CCOc2ccc(Cl)cc2Cl)CC1 (configuration not stated) | 7.1% (active)
C[C@H](CO)N1C[C@H](C)[C@H](CN(C)CC2CC2)Oc2ccc(NC(=O)CCN3CCOCC3)cc2C1=O | 0.2%
Cc1ccc(NS(=O)(=O)c2c(C)[nH]c(C)c2C(=O)N2CCCCC2)c(C)c1 | -0.1%
O=C(CCNS(=O)(=O)c1ccc(Br)s1)NCc1ccccc1Cl | 0.5%
Cc1ccccc1NC(=O)CCNS(=O)(=O)c1ccc2[nH]c(=O)oc2c1 | -0.2%
Cc1[nH]c(C)c(S(=O)(=O)N2CCN(c3cccc(C(F)(F)F)c3)CC2)c1C(=O)N1CCCCC1 | -0.4%
